Measured values reported in PubChem BioAssay (NCATS).
Several values for one entry are separate records, joined by “and”; a condition that tells them apart may be missing. Equal values may be shown once. Inconclusive results are not listed. A call without a number means that no potency is given here. A structure can be active in one record and inactive in another. Activity calls are given as the source filed them. Unless noted, calls come from the whole dose curve; as a rule, active = well fitted curve in the direction sought with a large enough effect; inconclusive = small, poorly fitted or top-dose-only effect, or another doubt; inactive = no such curve, though single readings can be large; an effect the other way counts as inactive or inconclusive.

How the values were obtained:
[1] = biological target: Nicotinamide N-methyltransferase (Homo sapiens) (UniProt P40261); assay: Confirmatory Screen for Target Class Profiling of Small Molecule Inhibitors of Methyltransferases (AID 1745852); conditions: MTase-Glo luminescence, SAH detection, recombinant enzyme; measured here: NNMT max response; stronger effect = lower value
Nicotinamide N-methyltransferase (Homo sapiens), sequence (P40261 whole entry, looked up): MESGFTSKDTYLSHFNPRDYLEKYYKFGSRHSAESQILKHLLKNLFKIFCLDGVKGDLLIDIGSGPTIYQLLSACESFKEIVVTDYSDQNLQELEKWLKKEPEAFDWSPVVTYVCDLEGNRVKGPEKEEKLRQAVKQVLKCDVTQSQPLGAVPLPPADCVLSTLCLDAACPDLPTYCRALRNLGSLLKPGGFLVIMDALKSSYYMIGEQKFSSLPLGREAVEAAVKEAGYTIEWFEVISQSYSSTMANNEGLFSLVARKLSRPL

[2] = biological target: Phenylethanolamine N-methyltransferase (Homo sapiens) (UniProt P11086); assay: as above; conditions: MTase-Glo luminescence, SAH detection, recombinant enzyme; measured here: PNMT max response; stronger effect = lower value
Phenylethanolamine N-methyltransferase (Homo sapiens), sequence (P11086 whole entry, looked up): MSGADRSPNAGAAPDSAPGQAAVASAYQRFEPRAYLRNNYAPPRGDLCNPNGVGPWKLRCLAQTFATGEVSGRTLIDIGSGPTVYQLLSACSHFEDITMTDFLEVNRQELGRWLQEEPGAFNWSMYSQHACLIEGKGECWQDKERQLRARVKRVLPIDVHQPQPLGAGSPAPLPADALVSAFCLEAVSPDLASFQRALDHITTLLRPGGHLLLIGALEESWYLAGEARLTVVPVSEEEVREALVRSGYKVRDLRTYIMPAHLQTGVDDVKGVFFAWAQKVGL

[3] = biological target: Glutathione peroxidase 1 (Homo sapiens) (UniProt P07203); assay: Primary qHTS Assay for Inhibitors of Recombinant Selenoprotein Glutathione Peroxidase 1 (GPX1) (AID 1845191); conditions: recombinant GPX1, GR-coupled NADPH fluorescence, 15 min; series mostly up to 48.8 µM; note: nearly all actives have a fitted effect of over 65% in size
Glutathione peroxidase 1 (Homo sapiens), sequence (P07203 whole entry, looked up): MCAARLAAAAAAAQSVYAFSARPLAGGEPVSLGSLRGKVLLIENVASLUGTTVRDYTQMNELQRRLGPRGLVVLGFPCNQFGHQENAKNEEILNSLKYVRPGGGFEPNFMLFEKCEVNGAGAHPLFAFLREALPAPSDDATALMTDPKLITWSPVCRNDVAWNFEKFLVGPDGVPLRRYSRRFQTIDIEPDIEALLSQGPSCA
Summary of the method: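 NADPH consumption tracked by fluorescence at 340/450 nm between t=0 and t=15 min, room temperature. Final mix: 10 nM GPX1, 100 nM glutathione reductase, 1 mM GSH, 0.5 mM NADPH, 0.5 mM cumene hydroperoxide, 0.01% BSA; 30 min compound–enzyme preincubation.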

[4] = biological target: Phospholipid hydroperoxide glutathione peroxidase GPX4 (Homo sapiens) (UniProt P36969); assay: Primary qHTS Assay for Inhibitors of Recombinant Selenoprotein Glutathione Peroxidase 4 (GPX4) (AID 1845192); conditions: recombinant GPX4, GR-coupled NADPH fluorescence, 15 min; series mostly up to 50 µM; note: nearly all actives have a fitted effect of over 65% in size; note: potency is the fitted concentration of half-maximal effect
Phospholipid hydroperoxide glutathione peroxidase GPX4 (Homo sapiens), sequence (P36969 whole entry, looked up): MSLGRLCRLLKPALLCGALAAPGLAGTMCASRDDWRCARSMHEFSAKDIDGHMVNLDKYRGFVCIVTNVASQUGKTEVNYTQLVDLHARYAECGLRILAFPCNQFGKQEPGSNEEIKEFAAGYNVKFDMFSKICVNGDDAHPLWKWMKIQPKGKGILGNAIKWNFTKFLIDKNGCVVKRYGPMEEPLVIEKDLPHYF
Summary of the method: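 NADPH consumption followed by fluorescence at 340/450 nm, t=0 and after 15 min at room temperature. Reaction started with cumene hydroperoxide (0.5 mM final) after 30 min compound–GPX4 preincubation; final 200 nM GPX4, 100 nM GR, 1 mM GSH, 0.5 mM NADPH.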

[5] = biological target: Luciferin 4-monooxygenase (Photinus pyralis) (UniProt P08659); assay: Primary firefly luciferase (FLuc) qHTS assay for identification of artifact compounds. (AID 1845220); conditions: purified firefly luciferase, luminescence, 5 min; series mostly up to 54.1 µM; note: nearly all actives have a fitted effect of over 60% in size
Summary of the method: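 Compounds sat 15 min at room temperature with 10 uM luciferin and 10 uM ATP (pH 7.6 Tris acetate). Firefly luciferase (10 nM final) was then added, and luminescence was read 5 min later. Data normalized to no-enzyme and DMSO controls were Hill-fitted.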

[6] = system: Nanoluciferase (engineered Oplophorus gracilirostris luciferase); assay: Primary Nanoluciferase (NLuc) qHTS assay for identification of artifact compounds. (AID 1845222); conditions: NLuc-conditioned medium, Nano-Glo luminescence, 5 min; series mostly up to 54.1 µM
Summary of the method: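 Luminescence from secreted NLuc (filtered, 1:55-diluted S16 cell medium) read 5 min after Nano-Glo substrate; compounds preincubated 15 min, RT. Hill fits of inhibition normalized to DMSO and no-enzyme.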

[7] = Primary fluorescence-based thiol-reactive (MSTI) qHTS assay for identification of artifact compounds. (AID 1845221); conditions: MSTI thiol-reactivity probe, 1 h; series mostly up to 53.8 µM; note: nearly all actives have a fitted effect of over 65% in size; note: potency is the fitted concentration of half-maximal effect
Summary of the method: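 Compounds were incubated 1 h at room temperature in the dark with the MSTI probe (4 uM) in PBS pH 7.4, 2% DMSO. Signals were normalized between Acetyl-MSTI and MSTI.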

[8] = NCATS anti-infectives library activity on HEK293 viability as a counter-qHTS vs the C. elegans viability qHTS (AID 1745854); conditions: HEK293 viability counter-screen; series mostly up to 41.8 µM;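 note: HEK293 cells exposed to compounds for 24 hr before the viability read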
Summary of the method: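 Counter-screen for cytotoxicity: HEK293, 24 hr, 37C, compounds up to 41.7 uM final (a dilution series, 1:5). Readout CellTiter-Glo luminescence, 10 min RT. Digitonin control, 83.3 uM final.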

[9] = NCATS anti-infectives library activity on the primary C. elegans qHTS viability assay (AID 1745855; calls by dose curve); conditions: C. elegans worm area imaging, day 7; series mostly up to 41.8 µM
Summary of the method: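 GFP read-out by 488 nm laser cytometry at day 0, 3 and 7, gated on object perimeter, area and peak intensity, scored viability of PE254-GFP-FLuc worms exposed to compound in S medium with bacterial capsules at 21 °C.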

Q: For `NC1(Cc2ccc(Cl)cc2)CCN(c2ncnc3[nH]ccc23)CC1`, which activity [1] is on record?
A: -26.7%

Q: What about the activity [2] of the same compound?
A: -31.7%

Q: What about the Potency [3] of the same compound?
A: inactive

Q: What about the Potency [4] of the same compound?
A: inactive

Q: And the Potency [5]?
A: inactive

Q: What about the Potency [6] of the same compound?
A: inactive

Q: What does the source list for `CC1(C)CC(=O)c2c(C(F)(F)F)nn(-c3ccc(C(N)=O)c(NC4CCC(OC(=O)CN)CC4)c3)c2C1` (configuration not stated)?
A: activity [1]: -47.8%; activity [2]: -0.772%; Potency [3]: inactive; Potency [4]: inactive; Potency [5]: inactive; Potency [7]: inactive; Potency [6]: inactive

Q: Which results are given for `Nc1ccn([C@@H]2CS[C@H](CO)O2)c(=O)n1`?
A: Potency [8]: inactive; Potency [3]: inactive; Potency [4]: inactive

Q: Which activity [1] does the source give for `Nc1ncnc2c1c(-c1cccc(OCc3ccccc3)c1)cn2C1CC(CN2CCCC2)C1` (configuration not stated) here?
A: -68.2%

Q: What about the activity [2] of the same compound?
A: -98.1%

Q: What about the Potency [3] of the same compound?
A: inactive

Q: And the Potency [5]?
A: inactive

Q: What about the Potency [7] of the same compound?
A: inactive

Q: For `OCCCNc1cc(-c2ccnc(Nc3cccc(Cl)c3)n2)ccn1`, which activity [1] is on record?
A: -65.5%

Q: What about the activity [2] of the same compound?
A: -82.3%

Q: And the Potency [3]?
A: inactive

Q: What about the Potency [5] of the same compound?
A: inactive

Q: What about the Potency [7] of the same compound?
A: inactive

Q: And the Potency [6]?
A: inactive

Q: Which activity [1] does the source give for `Nc1cccc(-c2cc3c(Oc4cccc(O)c4)ncnc3[nH]2)c1` here?
A: -47.2%

Q: What about the activity [2] of the same compound?
A: -55.3%

Q: What about the Potency [3] of the same compound?
A: inactive

Q: And the Potency [4]?
A: inactive and 14.3 µM (active)

Q: And the Potency [5]?
A: inactive

Q: And the Potency [7]?
A: 9.47 µM (active)

Q: Which activity [1] does the source give for `CN1CCC(CNc2ccc3ncc(-c4cccc(OC(F)(F)F)c4)n3n2)CC1` here?
A: -51.9%

Q: And the activity [2]?
A: -68.8%

Q: And the Potency [4]?
A: 22.7 µM (active) and 14.3 µM (active)

Q: And the Potency [5]?
A: inactive

Q: And the Potency [7]?
A: inactive

Q: And the Potency [6]?
A: inactive

Q: For `Cc1c(C)n(Cc2ccc(-c3ccccc3C(=O)O)cc2)c2ccc(C(=O)N[C@@H](C)c3ccc([N+](=O)[O-])cc3)cc12`, which activity [1] is on record?
A: -14.9%

Q: What about the activity [2] of the same compound?
A: -11.9%

Q: What about the Potency [3] of the same compound?
A: inactive

Q: And the Potency [5]?
A: inactive

Q: What about the Potency [6] of the same compound?
A: inactive

Q: For `C=CC(=O)Nc1cccc(Oc2nc(Nc3ccc(N4CCN(C)CC4)cc3)ncc2Cl)c1`, which activity [1] is on record?
A: -51.9%

Q: And the activity [2]?
A: -14.3%

Q: And the Potency [3]?
A: inactive

Q: And the Potency [4]?
A: inactive

Q: What about the Potency [5] of the same compound?
A: inactive

Q: And the Potency [6]?
A: inactive

Q: For `Cc1cc(Nc2cc(N3CCN(C)CC3)nc(Sc3ccc(NC(=O)C4CC4)cc3)n2)n[nH]1`, which activity [1] is on record?
A: -2.46%

Q: What about the activity [2] of the same compound?
A: -1.21%

Q: And the Potency [5]?
A: inactive

Q: And the Potency [7]?
A: inactive

Q: And the Potency [6]?
A: inactive

Q: What does the source list for `CC[C@@H]1C(=O)N(C)c2cnc(Nc3ccc(C(=O)NC4CCN(C)CC4)cc3OC)nc2N1C1CCCC1`?
A: activity [1]: -45.4%; activity [2]: -31.6%; Potency [4]: inactive

Q: Which activity [1] does the source give for `Cn1c(CNc2ccc(C(=N)N)cc2)nc2cc(C(=O)N(CCC(=O)O)c3ccccn3)ccc21` here?
A: -1.22%

Q: And the activity [2]?
A: -0.426%

Q: What about the Potency [4] of the same compound?
A: inactive

Q: What about the Potency [5] of the same compound?
A: inactive

Q: And the Potency [7]?
A: inactive

Q: And the Potency [6]?
A: inactive

Q: Which activity [1] does the source give for `Nc1ccccc1NC(=O)c1ccc(CNc2nccc(-c3cccnc3)n2)cc1` here?
A: -33.2%

Q: What about the activity [2] of the same compound?
A: -7.44%

Q: What about the Potency [8] of the same compound?
A: inactive

Q: And the Potency [3]?
A: inactive

Q: And the Potency [4]?
A: inactive

Q: And the Potency [5]?
A: inactive

Q: And the Potency [7]?
A: inactive

Q: And the Potency [6]?
A: inactive

Q: For `Cc1c(CN2CCN(S(C)(=O)=O)CC2)sc2c(N3CCOCC3)nc(-c3cnc(N)nc3)nc12`, which activity [1] is on record?
A: -17.8%

Q: What about the activity [2] of the same compound?
A: -14.7%

Q: What about the Potency [3] of the same compound?
A: inactive

Q: And the Potency [4]?
A: inactive

Q: And the Potency [5]?
A: inactive

Q: What about the Potency [7] of the same compound?
A: inactive

Q: What about the Potency [6] of the same compound?
A: inactive

Q: Which activity [1] does the source give for `Cc1cc(Nc2nc(N[C@@H](C)c3ccc(F)cc3)c(C#N)cc2F)n[nH]1` here?
A: -35.7%

Q: What about the activity [2] of the same compound?
A: -6.34%

Q: What about the Potency [9] of the same compound?
A: inactive

Q: And the Potency [3]?
A: inactive

Q: What about the Potency [4] of the same compound?
A: inactive

Q: And the Potency [5]?
A: inactive

Q: What about the Potency [7] of the same compound?
A: inactive

Q: And the Potency [6]?
A: inactive

Q: What does the source list for `O=C(O)c1ccc2c(c1)nc(Nc1cccc(Cl)c1)c1ccncc12`?
A: activity [1]: -53.1%; activity [2]: -66.6%; Potency [3]: inactive; Potency [4]: inactive; Potency [5]: inactive

Q: Which activity [1] does the source give for `CCS(=O)(=O)c1cccc(-c2cc(C(=O)NC3CCN(C)CC3)c(C)c3[nH]c4ncc(C)cc4c23)c1` here?
A: -55.9% and -55.5%

Q: What about the activity [2] of the same compound?
A: -15.8% and -17.5%

Q: What about the Potency [4] of the same compound?
A: inactive

Q: What about the Potency [5] of the same compound?
A: inactive

Q: And the Potency [7]?
A: inactive

Q: What about the Potency [6] of the same compound?
A: inactive

Q: Which activity [1] does the source give for `Cc1coc2c1C(=O)C(=O)c1c-2ccc2c1CCCC2(C)C` here?
A: -48.9%

Q: And the activity [2]?
A: -37.9%

Q: And the Potency [8]?
A: inactive

Q: What about the Potency [3] of the same compound?
A: inactive

Q: What about the Potency [6] of the same compound?
A: inactive

Q: For `Nc1nccc(Oc2ccc(NC(=O)c3c[nH]cc(-c4ccc(F)cc4)c3=O)cc2F)c1Cl`, which activity [1] is on record?
A: -55.9%

Q: And the activity [2]?
A: -3%

Q: What about the Potency [3] of the same compound?
A: inactive

Q: What about the Potency [7] of the same compound?
A: inactive

Q: With `Cc1ccc(C(N)=O)cc1Nc1nccc(-c2cn(C(C)C)c3cnccc23)n1` as the compound, how does the activity [1] read?
A: -53.8%

Q: What about the activity [2] of the same compound?
A: -56%

Q: What about the Potency [3] of the same compound?
A: inactive

Q: And the Potency [4]?
A: inactive

Q: What about the Potency [5] of the same compound?
A: inactive

Q: And the Potency [7]?
A: inactive

Q: Which activity [1] does the source give for `O=C(c1ccc(Nc2nccc(-c3cc4ccccc4s3)n2)cc1)N1CCC(N2CCCC2)CC1` here?
A: -19.2%

Q: What about the activity [2] of the same compound?
A: -17.2%

Q: And the Potency [3]?
A: inactive

Q: What about the Potency [4] of the same compound?
A: inactive

Q: What about the Potency [5] of the same compound?
A: inactive

Q: And the Potency [7]?
A: inactive

Q: What about the Potency [6] of the same compound?
A: inactive

Q: For `O=C(O)C1(Cc2cccc(Nc3nccs3)n2)CCC(Oc2cccc(Cl)c2F)CC1` (configuration not stated), which activity [1] is on record?
A: -34.5%

Q: And the activity [2]?
A: -68.7%

Q: What about the Potency [3] of the same compound?
A: inactive

Q: And the Potency [4]?
A: inactive

Q: And the Potency [5]?
A: inactive

Q: What about the Potency [6] of the same compound?
A: inactive

Q: What does the source list for `Nc1ncnc2c1c(-c1cnc3[nH]ccc3c1)nn2C1CCCC1`?
A: activity [1]: -56.1%; activity [2]: -52.4%; Potency [3]: inactive; Potency [4]: inactive; Potency [7]: inactive; Potency [6]: inactive
